In PubChem BioAssay AID651813 (National Center for Advancing Translational Sciences (NCATS), 2012):
The campaign covered roughly 2,100 compounds. About 1,100 (52%) were called active. Roughly 27% stayed inconclusive and do not appear here. The set was probably picked from earlier hits. This is one part of the list. A number with no mark means an inactive call. The call rests on the fitted dose curve; in most records, active means well fitted inhibition curve with a large enough effect; inconclusive means small, poorly fitted or top-dose-only effect; inactive means no such curve, though single readings can be large or run the other way.

Target: DNA dC->dU-editing enzyme APOBEC-3G (Homo sapiens) (UniProt Q9HC16)
Sequence (Q9HC16 whole entry, looked up): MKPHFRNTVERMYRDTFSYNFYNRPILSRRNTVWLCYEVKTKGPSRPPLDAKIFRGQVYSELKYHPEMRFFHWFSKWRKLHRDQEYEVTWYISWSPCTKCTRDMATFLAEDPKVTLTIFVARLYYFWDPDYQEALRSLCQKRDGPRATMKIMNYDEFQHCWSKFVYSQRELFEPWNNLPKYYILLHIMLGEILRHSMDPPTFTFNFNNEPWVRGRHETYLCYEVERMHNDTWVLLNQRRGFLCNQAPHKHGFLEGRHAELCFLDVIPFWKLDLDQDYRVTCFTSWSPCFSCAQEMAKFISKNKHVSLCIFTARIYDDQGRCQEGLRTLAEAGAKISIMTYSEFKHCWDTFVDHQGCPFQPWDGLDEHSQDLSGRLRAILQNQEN
Experiment: qHTS for inhibitors of Vif-A3G interactions: Cherry picks counterscreen;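 further: hits raise yellow fluorescence by blocking Vif-driven A3G-eYFP degradation; nearly all actives have a fitted effect of over 70% in size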;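 on max response: max response given as percent of control signal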
Details: HeLa A3G-eYFP + Vif (tagged APOBEC3G with the HIV-1 protein that degrades it), eYFP fluorescence, 24 h
Outline: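 HeLa cells stably expressing A3G-eYFP and Vif were treated for 24 h at 37 deg C with compounds at several concentrations; yellow fluorescence (Ex 488 nm, Em 500-530 nm) read by Acumen Explorer, MG132 as positive control.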
Potency means the concentration at half of the fitted maximal effect.

Row | Structure (SMILES) | Potency | max response
1 | O=C(CSc1ccccc1)Nc1nc2ccccc2[nH]1 | 9.94 µM (active) | –
2 | COc1ccc(NC(=O)C2(C)Cc3c(-c4cccc(NC(C)=O)c4)ccnc3O2)cc1 (stereo not given) | 1.77 µM (active) | –
3 | Cc1ccc(Cl)cc1NC(=O)Nc1cn(CC(C)C)c(=O)c2ccccc12 | – | 10.5%
4 | CCSc1nnc(-c2sc3nnc(-c4ccccc4)c(-c4ccccc4)c3c2N)o1 | 4.61 µM (active) | –
5 | Cn1c(=O)[nH]c(=O)c2c1nc(Br)n2Cc1cccc(Br)c1 | 7.04 µM (active) | –
6 | O=C1C=C(Nc2ccc(Cl)cc2Cl)CC(c2ccco2)C1 (stereo not given) | 5.59 µM (active) | –
7 | Cc1c(C(=O)C(=O)N2CC=C(c3ccccc3)CC2)c2ccccc2n1C | 7.04 µM (active) | –
8 | FC(F)(Cl)c1nnc2ccc(Cl)nn12 | 6.27 µM (active) | –
9 | Cc1cc2nc3c(=O)n(Cc4ccccc4)c(=O)[nH]c3nc2cc1N | 6.27 µM (active) | –
10 | Cn1cc(/C=C/c2ccc3ccccc3n2)c2ccccc21 | 13 µM (active) | –
11 | CC(CC(=O)Nc1ccc2c(c1)c(=O)n(C)n2-c1ccccc1)c1ccccc1 (stereo not given) | 3.96 µM (active) | –
12 | COc1ccc2c(c1)c(C(=O)N/N=C/c1ccc(Cl)cc1)c(C)n2C | 12.5 µM (active) | –
13 | CC(=O)c1c(C)oc2c1cc(NS(=O)(=O)c1ccc(Br)cc1)c1ccccc12 | 1.64 µM (active) | –
14 | Cc1c(C(=O)Nc2cccnc2)oc2ccc(Br)cc12 | 12.5 µM (active) | –
15 | C(=Cc1c[nH]c2ccccc12)c1ccc2ccccc2n1 | 20.6 µM (active) | –
16 | O=C(N/N=C/c1ccc2c(c1)OCO2)c1cccc2ccccc12 | 9.94 µM (active) | –
17 | CC(=O)N1CCc2c(sc(NC(=O)CSc3ccccc3)c2-c2nc3ccccc3s2)C1 | 29.1 µM (active) | –
18 | COc1cc(N(C)C)c(OC)cc1/C=C/c1ccnc2ccccc12 | 23.1 µM (active) | –
19 | COc1ccc(C(=O)C[n+]2cc(Br)cc3ccccc32)cc1 | 8.2 µM (active) | –
20 | CN1C(=S)N(c2cccnc2)C(=O)/C1=C\c1ccc(N(C)C)cc1 | 11.2 µM (active) | –

Row | Structure (SMILES) | Potency | max response
21 | COc1ccc(NC2=CC(=O)CC(c3ccccc3)C2)c(OC)c1 (stereo not given) | 11.2 µM (active) | –
22 | c1ccc2[nH]c(NN=C3CCCCCC3)nc2c1 | – | 0.674%
23 | CC(=O)Nc1cccc(-c2ccnc3c2CC(C)(C(=O)NCc2ccccc2)O3)c1 (stereo not given) | 1.4 µM (active) | –
24 | N#CC1=C(N)Oc2cc(N)ccc2C1c1cccc(Br)c1 (stereo not given) | 0.627 µM (active) | –
25 | CCCn1c(CN2CCN(C(=O)OCC)CC2)nc2cc(NC(=O)C(C)C)ccc21 | 11.2 µM (active) | –
26 | COc1ccc2cc(-c3nc(Cl)c4c5c(sc4n3)CC(C)CC5)c(=O)oc2c1 (stereo not given) | 20.6 µM (active) | –
27 | Cc1noc(C)c1COc1cccc(C(=O)OCC(=O)N2CC(=O)Nc3ccccc32)c1 | 5.59 µM (active) | –
28 | COc1ccc(Cn2c(=O)cc(N)n(-c3ccccc3C)c2=O)cc1 | 11.2 µM (active) | –
29 | c1ccc(Nc2nc(-c3ccccn3)cs2)cc1 | – | 16.2%
30 | O=c1c[n+]([O-])c2ccccc2n1OCc1c(F)cccc1F | 19.8 µM (active) | –
31 | O=C(O)c1ccccc1N/N=C/c1c(Sc2nnnn2-c2ccccc2)nc2ccccn2c1=O | 4.44 µM (active) | –
32 | Cc1nnc(NC(=O)CSc2nc(C(C)C)nc3ccccc23)s1 | 6.27 µM (active) | –
33 | CN1/C(=C\C=C2/SC(=S)N(CC(=O)O)C2=O)C(C)(C)c2ccccc21 | – | 52.2%
34 | CC[n+]1cc(C)ccc1/C=C/c1ccc(N(C)C)cc1 | 17.7 µM (active) | –
35 | Cc1sc2ncnc(SCC(=O)NC(C)(C)C)c2c1C | – | -17.9%
36 | Cc1[nH]c2ccccc2c1/C=C/C(=O)c1ccccc1 | 18.4 µM (active) | –
37 | CC(CC(=O)Nc1ccc2c(c1)c(=O)n(C)n2Cc1ccc(F)cc1)c1ccccc1 (stereo not given) | – | -26%
38 | CC(=O)c1cccc(NC(=S)N2c3ccccc3CC2C)c1 (stereo not given) | – | 10.2%
39 | CCSc1nc2ccccc2n1C(=O)/C=C/c1ccc(OC)c(OC)c1 | 4.98 µM (active) | –
40 | O=C1NC(c2cccc(Cl)c2)Nc2ccccc21 (stereo not given) | 12.5 µM (active) | –

Row | Structure (SMILES) | Potency | max response
41 | COc1ccc(C(=O)NC(=S)NCc2cccnc2)cc1Cl | – | -0.724%
42 | N#C/C(=C\c1ccc(C(=O)O)cc1)c1nc2sc3c(c2c(=O)[nH]1)CCCC3 | – | -29.5%
43 | Cc1cccc2cc3c(N)c(C(=O)N4CCOCC4)sc3nc12 | 8.2 µM (active) | –
44 | Cc1ccc(S(=O)(=O)Nc2cc(Cl)c(O)c3ncccc23)cc1 | – | 10.1%
45 | COc1ccc(/C=N/NC(=O)c2cccnc2)cc1CSc1ccccn1 | 5.59 µM (active) | –
46 | COc1ccc2c(c1)/C(=C\c1cccc(/C=C3/C(=O)Nc4ccc(OC)cc43)n1)C(=O)N2 | – | -72.2%
47 | COC(=O)c1sc(N)c(C(=O)OC)c1COC(=O)c1c(C)noc1C | 4.98 µM (active) | –
48 | O=C(Cc1nc2ccccc2[nH]c1=O)c1ccc(Cl)cc1 | 1.03 µM (active) | –
49 | O=C(CCc1ccccc1)Nc1ccc(Cl)cn1 | 7.9 µM (active) | –
50 | O=C1c2ccccc2-c2onc3c(N4CCN(C5CCCCC5)CC4)cc(NCCO)c1c23 | 2.59 µM (active) | –
51 | C=CCn1cc(/C=C/c2cc[n+](C)cc2)c2ccccc21 | 0.886 µM (active) | –
52 | CCN1/C(=C/C=C2/SC(=Nc3cccc4ncccc34)N(C)C2=O)Sc2ccccc21 | 4.11 µM (active) | –
53 | Cc1cccc(C(=O)NC(=S)N2CCc3ccccc3C2)c1 | – | -2.8%
54 | CCN(CC)c1nc2ccccc2nc1C(C#N)C(=O)NCCc1ccccc1 (stereo not given) | 13 µM (active) | –
55 | CCN(CC)c1ccc2cc(-c3nnc(-c4cccc(Cl)c4)o3)c(=O)oc2c1 | 2.59 µM (active) | –
56 | O=C(NC(=S)Nc1c(Cl)cc(Cl)cc1Cl)c1ccccc1 | – | 6.93%
57 | Cc1cc(-n2c(SCC(=O)Nc3ccc(Br)cc3)nc3n[nH]c(C)c3c2=N)ccc1Cl | – | -13.3%
58 | CC(=O)Nc1ccc2c(c1)Cc1ccc(Cl)cc1-2 | – | -8.49%
59 | COC(=O)CCC(=O)NC(=S)Nc1sc(C)c(C)c1C(N)=O | 0.886 µM (active) | –
60 | Cc1cccc(N2CCN(Cc3cn(C)nc3-c3ccccc3F)CC2)n1 | 5.59 µM (active) | –
